From PubChem BioAssay (NCI)
“And” between values parts separate entries of the source, which are not always exact repeats. Identical values can stand only once. About 83,000 compounds went through this panel and 20% of them were active in at least one assay; those are over-represented in the sample as a whole.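 Testing used 96-well plates and a 48-hour single-concentration exposure. Example: -40 means 40% of the starting cells died.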 A number with no mark means an inactive call. The source made the active and inactive calls.

tested on: RPMI-8226 leukemia; experiment: NCI-60 one-dose screen, 48 h (100 = growth as untreated, 0 = no growth, -100 = all killed); conditions: 4.75 µM
Method: Growth inhibition of the RPMI-8226 human tumor cell line is measured as a screen for anti-cancer activity. Cells are grown in 96 well plates and exposed to the test compound for 48 hours. Compounds are tested at a single concentration, which is 10^-5 M for most compounds. The reported endpoint is percent growth (GI% or GIPRCNT), where numbers from 0 - 100% represent growth inhibition, and numbers from -100% - 0 represent cell death. For example, a value of 40 represents 60% growth inhibition. A value of 0 means no net growth occurred over the course of the experiment. A value of -40 indicates 40% of cells at the beginning of the experiment died by the end of the experiment. A value of -100 means all cells are dead at the end of the experiment.
NCI-60 Human Tumor Cell Lines Screen was performed using the standard one-dose NCI protocol, which is described in more detail at https://dtp.cancer.gov/discovery_development/nci-60/default.htm.
Compounds with GIPRCNT values below 10 were considered active. Activity score was based on GIPRCNT using the following formula: […]
Score is 0 for GIPRCNT values of 100 or above, 50 for GIPRCNT values of 0, and 100 for GIPRCNT values of -100.

| Compound | growth |
| --- | --- |
| CC(=O)OCC1OC([S-])C(OC(C)=O)C(OC(C)=O)C1OC(C)=O.[Au+].c1ccc(CN2[CH-]N(Cc3ccccc3)C(c3ccccc3)=C2c2ccccc2)cc1 | -20.5% (active) |

same assay, conditions: 10 µM

| Compound | growth |
| --- | --- |
| CC(=O)OCC1OC([S-])C(OC(C)=O)C(OC(C)=O)C1OC(C)=O.[Au+].c1ccc(CN2[CH-]N(Cc3ccccc3)C(c3ccccc3)=C2c2ccccc2)cc1 | -4.74% (active) |

same assay, conditions: 10 µM unless noted

| Compound | growth |
| --- | --- |
| O=P1(N(CCCl)CCCl)NCCCO1 (stereo not given) | 103% |
| C[C@]12CCc3nc(-c4ccc(O)c(O)c4)sc3C1=CC[C@@H]1[C@@H]2CC[C@]2(C)C(=O)CC[C@@H]12 | 9.9% (active) |
| C[C@]12CCc3sc(Nc4ccc(F)cc4F)nc3C1=CC[C@@H]1[C@@H]2CC[C@]2(C)C(=O)CC[C@@H]12 | -20.8% (active) |
| Cn1cc(C(=O)C[n+]2ccccc2)c2ccccc21 | 98.2% |
| COc1ccn(C)c(=O)c1C#N | 102% |
| Cc1cc[n+](CCc2ccccc2)cc1 | 115% |
| C[C@]12CC[C@H]3[C@@H](C[C@@H]4SC(Nc5ccccc5)=N[C@@]45C/C(=N/O)CC[C@]35C)[C@@H]1CCC2=O | -1.41% (active) |
| CC(C)COC(=O)Cc1ccccc1 | 103% |
| COc1ccc(CN)cc1OC | 112% and 105% |
| CCCCCCCCCCCCCCCCCCn1cc[n+](C)c1 | 93.8% and 75.6% |
| O=[P+](O)c1cccnc1 | 100% |
| CO[C@H]1[C@H](O[C@@H]2C[C@@H]3C/C=C/C(=O)O[C@@H](CO)C[C@H](O)[C@@H]4C[C@H](C)[C@H](C/C=C\C=C\[C@H](C)C[C@H](C2)O3)O4)O[C@@H](C)[C@H](O)[C@H]1O | 28.1% |
| CC1=CC(=Nc2ccc(N(CCCl)CCCl)cc2)C=C(C)C1=O | 9.64% (active) |
| O=[N+]([O-])c1ccc(CI)cc1 | 53.2% |
| CCC1(CCSC#N)C(=O)NC(=O)NC1=O | 106% |
| Cc1cc2c(cc1-c1ccnc(/C=C/C(=O)O)c1)C(C)(C)CCC2(C)C | 41.4% |
| O=C(Cc1ccccc1)c1ccccc1 | 85.4% |
| C(=NC1CCCCC1)=NC1CCCCC1 | 97.6% and 50% |
| CN1CCC2(CC1)C(C#N)C(=O)NC(=O)C2C#N (stereo not given) | 109% |

| Compound | growth |
| --- | --- |
| CO[C@@H]([CH2][Hg][O]C(=O)c1ccccc1)[C@@H]([CH2][Hg][O]C(=O)c1ccccc1)OC | 92.2% |
| N#Cc1ccc(Cl)cc1 | 106% |
| CCN1C(=O)NC(=O)C(C)(N2C(=O)c3c(F)c(F)c(F)c(F)c3C2=O)C1=O (stereo not given) | 2.56% (active) |
| COc1ccc(C(C#N)C(C)=O)cc1 (stereo not given) | 101% |
| C=CC1CN2CCC1CC2C(O)c1ccnc2ccccc12 (stereo not given) | 213% |
| COc1ccc(/C=C(/C)[N+](=O)[O-])cc1OC | -17.9% (active) and -7.74% (active) |
| COc1cc(/C=C\[N+](=O)[O-])ccc1OCc1ccccc1 | -45.6% (active) |
| Oc1cc(N2CC2)c(O)cc1N1CC1 | 2.53% (active) |
| O=P(O)(Nc1ccccc1)Nc1ccccc1 | 91.8% |
| CC[PH+](CC)CC.O=COC1OC([S-])C(OC=O)C(OC=O)C1OC=O.[Au+] (stereo not given) | -27.2% (active) |
| O=NN(c1ccccc1)c1ccccc1 | 107% |
| CC[C@H](C)[C@H](NC(=O)CN(C)C)C(=O)N(C)[C@H](C[C@@H](OC(C)=O)c1nc(C(=O)NC23CC(C(=O)OC)(C2)C3)cs1)C(C)C | 18.8% |
| c1ccc2c(c1)O[As](O[As]1Oc3ccccc3O1)O2 | -14.9% (active) |
| O=C(O)C(Br)CBr (stereo not given) | 103% |
| C[C@]12CCC3[C@@H](C[C@@H]4SC(Nc5ccccc5)=N[C@@]45CC(=O)CC[C@]35C)[C@@H]1CCC2=O (stereo not given in full) | -14.8% (active) |
| CC1(C)N(Nc2ccccc2)C(=O)C2CCCN21 (stereo not given) | 13.7% |
| CCOC(=O)C1C(C=C(C)C)C1(C)C (stereo not given) | 96.9% |
| O=c1[nH]c(=O)[nH]c(=O)[nH]1 | 60.1% |
| Cc1cc[c-]cc1.Fc1c[c-]c(-c2ccccn2)c(F)c1.N#CCC[PH+](CCC#N)c1ccccc1.[Pt+2] | 14.6% |
